# According to ChEMBL document CHEMBL3433997, “St. Jude Leishmania screening dataset” (2016):
# Target: Hexose transporter 1 (Plasmodium falciparum) (UniProt O97467)
# Assay: ST_JUDE_LEISH: Cytotoxicity at 2uM final concentration against transgenic Leishmania Mexicana promastigotes LmPfHT that are glucose transport deficient and complemented with the Plasmodium falciparum hexose transporter. Activity is measured by DNA content using SYBR green in vitro
# Assay type: functional
row,Structure (SMILES),inhibition
1,CCc1nc(N)nc(N)c1-c1ccc(F)cc1,4.73%
2,Clc1ccc(OCc2ccccc2)c(-c2nc(-c3nc4ncc(Br)cc4[nH]3)cs2)c1,4.1%
3,O=c1cc(NCCCNCc2cccc(OC(F)(F)C(F)F)c2)[nH]c2ccccc12,7.27%
4,CCOc1ccccc1CNc1nccc(NCc2ccc(Cl)cc2Cl)n1,21.2%
5,COC(=O)c1cccc(CNCc2ccc(-c3ccc(-c4nc5cc(F)ccc5[nH]4)s3)cc2)c1,0.36%
6,NC(=O)c1ccc(NC(=O)CN(Cc2ccc(Cl)cc2)S(=O)(=O)c2ccccc2)cc1,5.01%
7,Cn1ccnc1S(=O)(=O)CCNCc1ccc(-c2ccc3ncnc(Nc4ccc(OCc5cccc(F)c5)c(Cl)c4)c3c2)o1,6.11%
8,c1ccc(Oc2ccc(Nc3ccnc4cc(-c5cccc(CN6CCOCC6)c5)ccc34)cc2)cc1,0.67%
9,CCc1c(C(=O)NC2CCC(N3CCC(c4ccccc4OC)CC3)CC2)[nH]c2ccc(OC)cc12 (stereo not given),2.5%
10,CC(=O)Nc1ccc(-c2nc3ccc(-c4nc5ccc(NC(C)=O)cc5[nH]4)cc3[nH]2)cc1,3.79%
11,CCN(CC)CCN(Cc1ccc(-c2ccc(C(F)(F)F)cc2)cc1)C(=O)Cn1c(CCc2ccc(F)c(F)c2F)nc(=O)c2cccnc21,0.44%
12,Cc1cc(N)c2cc(NC(=O)c3cccc(C(=O)Nc4ccc5nc(C)cc(N)c5c4)c3)ccc2n1,2.01%
13,CN1CCN(c2cc(-c3cccc(C(F)(F)F)c3)nc(-c3ccncc3)n2)CC1,4.44%
14,Cc1c(CNCCCNc2cc(=O)c3ccccc3[nH]2)sc(/C=N/O)c1Br,3.79%
15,CCN(CC)CCCNCc1ccc(-c2ccc(C(F)(F)F)cc2)cc1,2.78%
16,CN(C)CCCNc1nccc(N(C)c2ccc(NC(=O)Nc3cc(C(F)(F)F)ccc3F)cc2)n1,-0.78%
17,Cc1cc(N/N=C/c2cccc([N+](=O)[O-])c2)c2ccccc2n1,1.27%
18,N#Cc1cc(N(CCCOc2cccc(OC(F)(F)F)c2)Cc2ccccc2C(F)(F)F)ccc1C(F)(F)F,-0.39%
19,O=C(Nc1cccc(CN2CCCN(Cc3ccsc3)CC2)c1)c1ccc(-c2ccccc2)cc1,3.01%
20,CCOc1ccc(C2CCN(CCN3CCC(NC(=O)c4ccc(-c5ccc(C(F)(F)F)cc5)cc4)CC3)CC2)c(OCC2CC2)c1,3%

row,Structure (SMILES),inhibition
1,Cc1nn(-c2ccccc2)nc1C(=O)N(Cc1ccc(-c2ccc(CNCCc3ccc(S(C)(=O)=O)cc3)cn2)cc1)C1CC1,3.85%
2,CCn1c(SCC(=O)Nc2cc(C(F)(F)F)ccc2Cl)nc2ccccc2c1=O,3.62%
3,CCCCc1cc(Cc2cnc(N)nc2N)cc(OC)c1OC,2.41%
4,CCCCNC(=O)[C@@H](NC(=O)c1ccc(O)c(-c2ccc(Cl)c(Cl)c2)c1)C(C)C,4.37%
5,O=C(Nc1nc2ccc(Cl)cc2s1)c1csnn1,-1.39%
6,CCCCNCCOc1ccc(-c2nc(-c3ccccc3)c(-c3ccccc3)[nH]2)cc1,-0.08%
7,Cc1nc(C)c(-c2ccc(S(=O)(=O)c3ccc(Cl)cc3)cc2)c(O)c1Br,4.53%
8,O=C(NCC1CCC(C(=O)NC2CCCc3ccccc32)CC1)c1ccc(O)c(-c2ccc(Cl)c(Cl)c2)c1 (stereo not given),2.81%
9,COc1cc(Cc2cnc(N)nc2N)cc(OCc2cccc(C(=O)O)c2)c1OC,-2%
10,O=S(=O)(Nc1cc2c(cc1OCCCN1CCCCC1)CCNCC2)c1ccc(-c2ccc(Cl)cc2)cc1,-0.13%
11,CC1(C)C(N(O)C(=O)Nc2ccc(Cl)c(Cl)c2)N(c2ccc(Cl)c(Cl)c2)C(=O)N1CCc1ccccc1 (stereo not given),0.2%
12,COc1ccc(-c2cc(C(=O)Nc3ccc4[nH]c(-c5ccccc5)nc4c3)[nH]n2)cc1,12%
13,Cc1cc(NCCC(=O)Nc2ccccc2)nc(NCCc2ccccc2)n1,1.77%
14,O=C(Nc1ccc(-c2ccccc2)cc1)Nc1ccc2c(c1)CCNCC2,0.46%
15,Cc1cccc(CC2CC(=O)N(c3ccc([N+](=O)[O-])cc3)C2=O)c1 (stereo not given),7.62%
16,CN1CCN(c2ccc(Nc3c(C(N)=O)cnc4cc(-c5ccoc5)ccc34)cc2)CC1,24.6%
17,CN1CCN(Cc2cc3cc(NC(=O)/C=C/c4ccc(Cl)cc4)ccc3s2)CC1,0.55%
18,CCCC(=O)Nc1ccc(OCCCN(Cc2ccccc2F)c2ccc(C#N)c(C(F)(F)F)c2)cc1,0.66%
19,CCc1c(CCNCCCCCCNCCc2ccccc2)ccc(OC)c1OC,5.04%
20,COc1ccc(Nc2ncc3c(-c4cccc(NC(=O)Cc5cccnc5)c4)c[nH]c3n2)cc1OC,-0.55%
